Sampled rows, rich in hits. Any-hit rate of the full collection: about 19%.
Giardia kill – Small Molecules that selectively kill Giardia lamblia: qHTS; 0.15% of 340,000 active; Giardia lamblia trophozoite viability; AID 540267, 2011; activity change, % at 7.66 µM, hits read low; in the data active = activity change below about -80%; inconclusive = between about -30% and that limit;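 note: parasites exposed to compound for two days anaerobically before the ATP read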
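Each well holds 100 Giardia trophozoites and compound. After two days (48 hrs) at 37 deg C in anaerobic conditions, ATP is quantified by luminescence.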
ELG1 DNA repair – qHTS screen for small molecules that inhibit ELG1-dependent DNA repair in human embryonic kidney (HEK293T) cells expressing luciferase-tagged ELG1; HEK293T ELG1-luciferase reporter, luminescence, 16 h; DNA damage induced by 5-fluorouridine; Potency, µM (doses to about 46.1 µM), actives largely listed as inhibitors; 2.3% of 330,000 active; AID 504467, 2011; note: nearly all actives have a fitted effect of over 55% in size
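In this reporter screen, reduction of luminescence relative to DMSO vehicle indicated activity. Compounds and 5-fluorouridine were added together to 2,000 cells per well, incubated for 16 hr at 37 °C, then developed with ONE-Glo.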
DT40 TDP1 CPT – qHTS for Inhibitors of human tyrosyl-DNA phosphodiesterase 1 (TDP1): qHTS in cells in presence of CPT; 12% of 420,000 active; chicken DT40 Tdp1-/-;hTDP1 cells + 20 nM CPT, ATP luminescence, 48 h; AID 686979, 2013; Potency, µM (highest dose often 46.2 µM), actives largely listed as inhibitors; note: nearly all actives have a fitted effect of over 55% in size
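Cell growth measured by CellTiter-Glo luminescence after a minimum 48 h, 37 C compound exposure with 20 nM CPT in Tdp1-knockout DT40 cells stably expressing hTDP1, seeded 400/well; qHTS titration format.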
TDP1 block – qHTS Assay for Inhibitors of Tyrosyl-DNA Phosphodiesterase (TDP1); Potency, µM (titrated, usually from 130 µM), actives largely listed as inhibitors; recombinant TDP1, AlphaScreen DNA substrate cleavage; 0.28% of 350,000 active; AID 485290, 2010; note: nearly all actives have a fitted effect of over 40% in size
Target sequence (Q9NUW8 whole entry, looked up): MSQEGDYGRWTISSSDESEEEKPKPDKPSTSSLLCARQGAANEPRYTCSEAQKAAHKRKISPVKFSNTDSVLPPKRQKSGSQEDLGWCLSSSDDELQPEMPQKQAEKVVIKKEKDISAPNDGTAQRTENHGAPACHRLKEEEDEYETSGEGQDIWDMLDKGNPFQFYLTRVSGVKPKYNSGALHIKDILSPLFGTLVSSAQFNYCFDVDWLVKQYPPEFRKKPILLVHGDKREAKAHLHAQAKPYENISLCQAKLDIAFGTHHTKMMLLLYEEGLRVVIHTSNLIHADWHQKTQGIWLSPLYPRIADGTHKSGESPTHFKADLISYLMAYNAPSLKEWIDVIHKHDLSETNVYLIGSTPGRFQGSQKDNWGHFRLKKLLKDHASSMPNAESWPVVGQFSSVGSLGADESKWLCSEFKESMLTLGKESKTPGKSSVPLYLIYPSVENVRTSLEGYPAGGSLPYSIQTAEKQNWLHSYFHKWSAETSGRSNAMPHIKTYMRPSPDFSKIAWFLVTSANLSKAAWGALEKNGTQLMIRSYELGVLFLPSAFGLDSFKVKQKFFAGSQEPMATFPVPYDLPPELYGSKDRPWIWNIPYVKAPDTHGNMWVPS
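Compounds were preincubated with Tdp1 (1 nM final) for 15 min at room temperature before substrate (15 nM final) started a 5 min reaction; beads (10 ug/ml final) were then added for 10 min before AlphaScreen detection.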
DT40 TDP1 no CPT – qHTS for Inhibitors of human tyrosyl-DNA phosphodiesterase 1 (TDP1): qHTS in cells in absence of CPT | DT40 Tdp1-/- hTDP1 cells, no CPT, ATP luminescence, 48 h | Potency, µM (titrated, usually from 46.2 µM), actives largely listed as inhibitors | 15% of 420,000 active | AID 686978, 2013; note: nearly all actives have a fitted effect of over 55% in size
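Camptothecin absent (DMSO only). Human TDP1-complemented DT40 knockout cells, 400 cells/well, 37 °C for minimum 48 hr; ATP measured via CellTiter-Glo, 30 min dark incubation, luminescence.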
IL1B secr inh – qHTS for Inhibitors of Inflammasome Signaling: IL-1-beta AlphaLISA Primary Screen; THP-1 LPS/ATP IL-1B secretion, AlphaLISA, 16 h; stronger effect = lower value; 4.7% of 360,000 active; AID 743279, 2014; activity change, % at 57.5 µM; in the data active = activity change below about -50%; inconclusive = mostly about -30% to -49%
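THP-1 cells pretreated 1 hr with compounds (up to 57.5 uM final), then stimulated with LPS (250 ng/mL final) plus ATP (1.25 mM final); secreted IL-1B measured by AlphaLISA after 16 hr, decreased signal indicating inhibition.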
Each line names hits and unclear results; the compound was inactive in the other large screens. Unless noted, calls come from the whole dose curve; as a rule, active = well fitted curve in the direction sought with a large enough effect; inconclusive = small, poorly fitted or top-dose-only effect, or another doubt; inactive = no such curve, though single readings can be large; an effect the other way counts as inactive or inconclusive.

O=C(c1ccc(Cl)cc1)N1CCN(c2cccc3[nH]ccc23)CC1	none
O=C1C=CC(c2c[nH]c3ccccc23)CC1 (stereo not drawn)	DT40 TDP1 CPT inconclusive, DT40 TDP1 no CPT 16µM, IL1B secr inh -108 (no result: Giardia kill, ELG1 DNA repair, TDP1 block)
O=C(CC(=O)c1ccccc1)Nc1cccc([N+](=O)[O-])c1	DT40 TDP1 CPT inconclusive, DT40 TDP1 no CPT inconclusive (no result: Giardia kill, ELG1 DNA repair, TDP1 block)
O=C(Nc1cccc(Cl)c1)C(Cc1ccccc1)n1cccc1 (stereo not drawn)	DT40 TDP1 CPT 23µM, DT40 TDP1 no CPT 18µM (no result: Giardia kill, ELG1 DNA repair, IL1B secr inh)
COc1ccc(C(=O)C2CCCN(Cc3cn(C)nc3-c3ccccc3)C2)cc1F (stereo not drawn)	DT40 TDP1 CPT inconclusive, DT40 TDP1 no CPT 25.9µM
COc1ccc(-c2c(C)c3ccc(O)c(CN4CCOCC4)c3oc2=O)cc1OC	DT40 TDP1 CPT inconclusive, DT40 TDP1 no CPT inconclusive (no result: Giardia kill, ELG1 DNA repair, IL1B secr inh)
Cc1ccc(S(=O)(=O)N(CC(O)CN2C(=O)NC(C)(C)C2=O)c2cccc(C)c2)cc1 (stereo not drawn)	none
CCOC(=O)[C@@H]1[C@H]2COc3cc(OC)ccc3[C@H]2N2C(=O)N(c3cccc(Cl)c3)C(=O)[C@]12C	ELG1 DNA repair inconclusive, DT40 TDP1 CPT 14.6µM, DT40 TDP1 no CPT inconclusive, IL1B secr inh inconclusive (no result: TDP1 block)
COc1ccc(C2=NOC3(CC(=O)N(c4ccc(F)cc4)C3=O)C2)cc1 (stereo not drawn)	none
COc1ccccc1Cn1cc(C(=O)c2ccc(C)cc2)c(=O)c2cc(F)cc(F)c21	none (no result: Giardia kill, ELG1 DNA repair, IL1B secr inh)
COc1cccc(NC(=S)N(C)C2CCN(C)CC2)c1	ELG1 DNA repair inconclusive (no result: TDP1 block)
O=C(Nc1ccc(F)c(Cl)c1)c1cc(S(=O)(=O)N2CCc3ccccc3C2)ccc1F	DT40 TDP1 CPT inconclusive, DT40 TDP1 no CPT inconclusive (no result: Giardia kill, ELG1 DNA repair, IL1B secr inh)
CN1CCN(C(=O)/C(=C\c2cccnc2)NC(=O)c2cccc(Br)c2)CC1	Giardia kill inconclusive
COc1cc(OC)c(OC)cc1/C=N/NC(=O)CSc1ccccc1F	none (no result: TDP1 block)
COc1ccc(-n2c(SCC(=O)NCc3ccc(C)cc3)nc3n[nH]c(C)c3c2=N)cc1	DT40 TDP1 CPT 6.5µM, DT40 TDP1 no CPT 4.1µM (no result: Giardia kill, ELG1 DNA repair, IL1B secr inh)
CCOc1ccc(S(=O)(=O)N(C)c2ccc(OCC(=O)NCCc3ccc(OC)cc3)cc2)cc1	ELG1 DNA repair inconclusive, DT40 TDP1 CPT 20.6µM, DT40 TDP1 no CPT 23.1µM
COc1ccc(Cn2c(NCC(C)C)nc3c2c(=O)n(C)c(=O)n3C)cc1	DT40 TDP1 no CPT inconclusive (no result: Giardia kill, ELG1 DNA repair, TDP1 block, IL1B secr inh)
Cn1c(CNc2ccc(F)cc2)nc2ccccc21	ELG1 DNA repair inconclusive, DT40 TDP1 no CPT inconclusive
COc1cccc(-c2cc(C(=O)Nn3cnnc3)c3ccccc3n2)c1	Giardia kill inconclusive
NC(=O)c1nsc(C(=O)N(CC(=O)NC2CCCCC2)Cc2ccc(F)cc2)c1N	ELG1 DNA repair inconclusive
CCC(C)c1ccc(OCC(=O)Nc2cccc(-c3nc4ncccc4o3)c2)cc1 (stereo not drawn)	DT40 TDP1 no CPT 16µM (no result: Giardia kill, ELG1 DNA repair, IL1B secr inh)
O=C1N=C(N2CCCCC2)S/C1=C\c1ccccc1F	ELG1 DNA repair inconclusive, DT40 TDP1 no CPT inconclusive, IL1B secr inh -64
CCOC(=O)N1CCc2c(sc3nc(SC(C)C)n(N)c(=O)c23)C1	ELG1 DNA repair inconclusive, DT40 TDP1 CPT 9.2µM, DT40 TDP1 no CPT 23.1µM
COc1ccccc1/C=C/C=N/Nc1cccc(C(=O)O)c1	ELG1 DNA repair inconclusive
CCOC(=O)Cc1csc(/N=C/c2c(O)n(-c3ccc(C)c(C)c3)c(=O)c3ccccc23)n1	DT40 TDP1 CPT 21µM, DT40 TDP1 no CPT inconclusive
CC(CCN1CCN(CCO)CC1)c1ccccc1 (stereo not drawn)	none (no result: TDP1 block)
